Consider 37 compounds from PubChem BioAssay (Tox21).

Several values for one entry are separate records, joined by “and”; a condition that tells them apart may be missing. Equal values may be shown once. Records with an inconclusive call do not appear. A number with no mark means an inactive call. Activity calls are given as the source filed them. Calls follow the shape of the dose curve; as a rule, active = well fitted curve in the direction sought with a large enough effect in the repeat runs; inconclusive = weak or mixed curves; inactive = no such curve, though single readings can be large; an effect the other way counts as inactive or inconclusive.
% is scaled to controls: 0 for no effect and ±100 for the full control effect.

One assay is described as follows: qHTS assay to identify small molecule agonists of the RXR signaling pathway - cell viability counter screen (AID 1159529). Also: nearly all actives have a fitted effect of over 50% in size. Also: potency is read from the fitted curve at half-maximal effect.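 As to activity change, negative = cytotoxicity: HEK 293T cells carrying an RXR-alpha UAS beta-lactamase reporter.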 Conditions: RXR-alpha-bla HEK293T viability, CellTiter-Glo, 16 h; series mostly up to 76.8 µM; activity change, negative = cytotoxicity: at the top concentration. Summed up:
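HEK 293T RXRa-bla cells, 2% CS-FBS; 5 h settle; cpd 16 h 37 C, 5% CO2; CellTiter-Glo 30 min RT, luminescence. Tetraoctyl ammonium bromide as positive control.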
(Quantitative high-throughput screening tests each substance at several concentrations.)
For the compound `C=CC(=O)Nc1cc2c(Nc3ccc(F)c(Cl)c3)ncnc2cc1OCCCN1CCOCC1`, the Potency is 4.77 µM (active).

As to `Cc1cc(=O)oc2cc(O)cc(O)c12`, the “activity change, negative = cytotoxicity” value was 9.61%.

On to `O=C(O)[C@H](O)[C@@H](O)[C@H](O[C@@H]1O[C@H](CO)[C@H](O)[C@H](O)[C@H]1O)[C@H](O)CO`, for which the “activity change, negative = cytotoxicity” value is 2.08% [at 35.3 µM].

For the compound `c1ccsc1`, the “activity change, negative = cytotoxicity” value is 11.2%.

In the case of `Nc1cc(Cl)c(O)c(Cl)c1`, the “activity change, negative = cytotoxicity” value is -12.2%.

Consider `CN(C)C(=O)COC(=O)Cc1ccc(OC(=O)c2ccc(N=C(N)N)cc2)cc1`, for which the “activity change, negative = cytotoxicity” value is 14.1% [at 35.3 µM].

For the compound `Nc1ccc(NCCO)c([N+](=O)[O-])c1`, the “activity change, negative = cytotoxicity” value is 0.366%.

As to `C/C=C/C=C/COC(=O)C(C)C`, the “activity change, negative = cytotoxicity” value is 0.403%.

Consider `C[Si](Cl)(c1ccccc1)c1ccccc1`, for which the “activity change, negative = cytotoxicity” value is -15.6%.

In the case of `Cc1cccc(C)c1NC(=O)c1ccc(N)cc1`, the “activity change, negative = cytotoxicity” value is -7.19% [at 35.3 µM].

As for `CCC(COC(=O)CCS)(COC(=O)CCS)COC(=O)CCS`, the “activity change, negative = cytotoxicity” value is 0.269%.

On to `CC(C)OC(=O)C(O)(CC(=O)O)CC(=O)O`, for which the “activity change, negative = cytotoxicity” value was -3.48%.

For the compound `S=c1nccc[nH]1`, the “activity change, negative = cytotoxicity” value was 1.92%.

On to `CCC(C)[O-].CCC(C)[O-].CCOC(=O)/C=C(/C)[O-].[Al+3]`, for which the “activity change, negative = cytotoxicity” value is -2.02%.

`CN1CCN(Cc2cc(-c3ccc4[nH]c(=O)oc4c3)co2)[C@@H](c2ccc(F)cc2)C1`: the “activity change, negative = cytotoxicity” value is -7.18%.

On to `OC1CCCc2ccccc21` (stereo not drawn), for which the “activity change, negative = cytotoxicity” value was 1.73%.

Consider `Cc1nc(-c2ccc(Cl)cc2)oc1COC(C)(C)C(=O)O`, for which the “activity change, negative = cytotoxicity” value was 8.67% [at 35.3 µM].

Take `O=C(O)c1cccc(C(F)(F)F)c1`: the “activity change, negative = cytotoxicity” value was 17.5%.

For `CCCCOC(=O)CO`, the “activity change, negative = cytotoxicity” value was -0.46%.

As to `CCC(C)(CCC(C)C)C(=O)[O][Sn]([CH3])([CH3])[O]C(=O)C(C)(CC)CCC(C)C` (stereo not drawn), the “activity change, negative = cytotoxicity” value is -2.24%.

With `[Cu+]`, the “activity change, negative = cytotoxicity” value was -17.3%.

Turning to `O=C(O)CN(CCN(CC(=O)O)CC(=O)O)CC(=O)O`, the activity change, negative = cytotoxicity was -6.94% [at 2.72 µM].

The next assay can be described thus: qHTS assay to identify small molecule antagonists of the retinoid acid receptor (RAR) signaling pathway - cell viability counter screen (AID 1159551). Also: nearly all actives have a fitted effect of over 35% in size. Also: potency is read from the fitted curve at half-maximal effect. Conditions: C3RL4 cells viability, ATP luminescence (CellTiter-Glo), 6 h; series mostly up to 92.4 µM; activity change, negative = cytotoxicity: at the top concentration. The essentials:
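ATP-based viability, C3RL4 cells, 6 h at 37 C with 1 uM final retinol co-added after compound; luminescence read 30 min post CellTiter-Glo, RT.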
Turning to `CC(=O)CC(=O)Nc1ccc(S(=O)(=O)O)cc1`, the “activity change, negative = cytotoxicity” value was 2.04%.

For the compound `COC(=O)C1=C(C)NC(C)=C(C(=O)OCCN2CCN(C(c3ccccc3)c3ccccc3)CC2)C1c1cccc([N+](=O)[O-])c1` (stereo not drawn), the “activity change, negative = cytotoxicity” value is -3.09% [at 42.5 µM].

As for `CCCC(=O)OCOC(=O)C1=C(C)NC(C)=C(C(=O)OC)C1c1cccc(Cl)c1Cl` (stereo not drawn), the “activity change, negative = cytotoxicity” value is 4.31% [at 42.5 µM].

`CC/C=C\CCCCCO`: the “activity change, negative = cytotoxicity” value was -0.312%.

For the compound `C=CC(C)(CCC=C(C)C)OC=O` (stereo not drawn), the “activity change, negative = cytotoxicity” value was 0.32%.

Consider `CCCC1CCC(=O)CC1`, for which the “activity change, negative = cytotoxicity” value is -1.51%.

For the compound `CN(C)c1ccc(C(=C2C=CC(=[N+](C)C)C=C2)c2ccc(N(C)C)cc2)cc1`, the Potency is 17.1 µM (active) and 27.3 µM (active) and 23.7 µM (active).

With `Nc1nc(N)nc(-c2cc(Cl)ccc2Cl)n1`, the “activity change, negative = cytotoxicity” value is 3.01% [at 42.5 µM].

Regarding `C=C(CC)C(=O)c1ccc(OCC(=O)O)c(Cl)c1Cl`, the “activity change, negative = cytotoxicity” value was 4.83% [at 42.5 µM].

Turning to `CC1=CCC(=C(C)C)CC1`, the “activity change, negative = cytotoxicity” value is 0.282%.

In the case of `CCCCCCCCCCOC(=O)c1ccccc1C(=O)OCCCCCCCC`, the “activity change, negative = cytotoxicity” value is 1.8%.

In the case of `O=C(O)[C@H](O)[C@@H](O)[C@H](O[C@@H]1O[C@H](CO)[C@H](O)[C@H](O)[C@H]1O)[C@H](O)CO`, the “activity change, negative = cytotoxicity” value is -1.04% [at 42.5 µM].

Consider `c1ccsc1`, for which the “activity change, negative = cytotoxicity” value is -1.12%.

As for `Nc1cc(Cl)c(O)c(Cl)c1`, the “activity change, negative = cytotoxicity” value is -0.434%.

On to `CN(C)C(=O)COC(=O)Cc1ccc(OC(=O)c2ccc(N=C(N)N)cc2)cc1`, for which the “activity change, negative = cytotoxicity” value is -0.435% [at 42.5 µM].

As for `C[Si](Cl)(c1ccccc1)c1ccccc1`, the “activity change, negative = cytotoxicity” value is -4.2%.

As to `Cc1cccc(C)c1NC(=O)c1ccc(N)cc1`, the “activity change, negative = cytotoxicity” value was -0.842% [at 42.5 µM].

Take `CCC(COC(=O)CCS)(COC(=O)CCS)COC(=O)CCS`: the “activity change, negative = cytotoxicity” value was -0.675%.

Turning to `CC(C)OC(=O)C(O)(CC(=O)O)CC(=O)O`, the “activity change, negative = cytotoxicity” value was 0.673%.

Regarding `S=c1nccc[nH]1`, the “activity change, negative = cytotoxicity” value was -0.667%.

As for `CN1CCN(Cc2cc(-c3ccc4[nH]c(=O)oc4c3)co2)[C@@H](c2ccc(F)cc2)C1`, the “activity change, negative = cytotoxicity” value is -5.18%.

As to `OC1CCCc2ccccc21` (stereo not drawn), the “activity change, negative = cytotoxicity” value was -0.229%.

Turning to `Cc1nc(-c2ccc(Cl)cc2)oc1COC(C)(C)C(=O)O`, the “activity change, negative = cytotoxicity” value was 0.423% [at 42.5 µM].

Turning to `O=C(O)c1cccc(C(F)(F)F)c1`, the “activity change, negative = cytotoxicity” value is -0.946%.

With `CCCCOC(=O)CO`, the “activity change, negative = cytotoxicity” value was 5%.

For `CCC(C)(CCC(C)C)C(=O)[O][Sn]([CH3])([CH3])[O]C(=O)C(C)(CC)CCC(C)C` (stereo not drawn), the “activity change, negative = cytotoxicity” value is -0.731%.

With `[Cu+]`, the “activity change, negative = cytotoxicity” value is -2.95%.

On to `O=C(O)CN(CCN(CC(=O)O)CC(=O)O)CC(=O)O`, for which the activity change, negative = cytotoxicity is 1.05% [at 3.27 µM].

The nature of a further assay: qHTS assay to identify small molecule antagonists of the retinoic acid receptor (RAR) signaling pathway (AID 1159552; also: nearly all actives have a fitted effect of over 50% in size; also: potency is read from the fitted curve at half-maximal effect). Conditions: C3RL4 RARE luciferase reporter, retinol-stimulated, 6 h; series mostly up to 92.4 µM; activity, negative = inhibition: at the top concentration. Summed up: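 Cells of the C3RL4 line were seeded, incubated overnight, then dosed with compounds in DMSO followed immediately by retinol (1 uM final). Six hours later luciferase detection reagent went in; signal was measured after 30 min at RT.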
`O=C1C(c2[nH]c3ccc(S(=O)(=O)O)cc3c2O)=Nc2ccc(S(=O)(=O)O)cc21`: the “activity, negative = inhibition” value was -22.2%.

Consider `CCN(CC)C(=O)c1cc(S(=O)(=O)Cc2ccccc2)c(N2CCC(c3ccccc3)CC2)cc1N(CC)CCN(C)C`, for which the Potency is 21.4 µM (active).

For `COc1ccc2cc1Oc1ccc(cc1)C[C@H]1c3c(cc4c(c3Oc3cc5c(cc3OC)CCN(C)[C@@H]5C2)OCO4)CCN1C`, the Potency was 4.22 µM (active).

For the compound `Oc1ccccc1O`, the Potency result was “inactive”.

Turning to `C=CC(=O)Nc1cc2c(Nc3ccc(F)c(Cl)c3)ncnc2cc1OCCCN1CCOCC1`, the Potency was 7.5 µM (active).

As for `C/C=C/C=C/COC(=O)C(C)C`, the Potency is 27.3 µM (active).

With `CCC(C)[O-].CCC(C)[O-].CCOC(=O)/C=C(/C)[O-].[Al+3]`, the “activity, negative = inhibition” value is 5.34%.

A further assay can be described thus: qHTS assay to identify small molecule agonists of the retinoic acid receptor (RAR) signaling pathway (AID 1159553). The following applies: C3RL4 RARE luciferase reporter, agonist, 6 h; activation: at 73.3 µM (top of the series) unless noted. Summed up: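 Quantitative high-throughput format: the Tox21 10K library was tested on C3RL4 RARE-luciferase cells for 6 hr at 37 C and 5% CO2, with luminescence measured after a 30 min room-temperature reagent step.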
As for `CCN(CC)C(=O)c1cc(S(=O)(=O)Cc2ccccc2)c(N2CCC(c3ccccc3)CC2)cc1N(CC)CCN(C)C`, the “activation” value is 7% [at 34.3 µM].

As for `COc1ccc2cc1Oc1ccc(cc1)C[C@H]1c3c(cc4c(c3Oc3cc5c(cc3OC)CCN(C)[C@@H]5C2)OCO4)CCN1C`, the “activation” value is -12.9%.

For `Oc1ccccc1O`, the “activation” value is 7.66% [at 94.8 µM].

For `Cc1cc(=O)oc2cc(O)cc(O)c12`, the “activation” value is -4.36% [at 94.8 µM].

Take `Nc1ccc(NCCO)c([N+](=O)[O-])c1`: the “activation” value was -3.95%.

As to `CCC(C)[O-].CCC(C)[O-].CCOC(=O)/C=C(/C)[O-].[Al+3]`, the “activation” value was 0.237%.
